# High-throughput results deposited in PubChem by Corson Lab, School of Medicine, Indiana University.
# FECH block: inhibitors of human ferrochelatase, primary screen, biochemical, purified FECH, Ni-mesoporphyrin absorbance. calls only at 10 µM (by protocol). Ferrochelatase, mitochondrial (Homo sapiens), P22830. Ni-mesoporphyrin absorbance 550 nm. 20,000 tested, 3.3% active;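 active = enzyme reaction rate more than 3 SD below the solvent-only control wells on the same plate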;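 also: lower slope than DMSO wells means FECH inhibition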
# Target sequence (P22830 whole entry, looked up): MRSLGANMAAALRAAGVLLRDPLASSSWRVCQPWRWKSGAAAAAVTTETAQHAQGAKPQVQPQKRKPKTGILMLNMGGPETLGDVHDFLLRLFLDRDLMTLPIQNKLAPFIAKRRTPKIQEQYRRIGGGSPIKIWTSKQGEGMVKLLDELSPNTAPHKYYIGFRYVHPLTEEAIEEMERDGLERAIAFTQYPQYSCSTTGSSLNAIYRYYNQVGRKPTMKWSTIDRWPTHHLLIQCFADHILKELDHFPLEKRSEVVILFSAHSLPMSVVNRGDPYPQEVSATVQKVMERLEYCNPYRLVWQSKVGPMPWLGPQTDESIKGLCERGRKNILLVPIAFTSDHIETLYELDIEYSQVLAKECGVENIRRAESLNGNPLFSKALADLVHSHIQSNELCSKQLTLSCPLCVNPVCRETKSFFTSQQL
# Active calls of the source: *; i = inactive; + = active, no number. Shown is part of a subset that was picked to be rich in hits.
SMILES,FECH block
CCCNc1ncc(CN2CC(c3ccncc3)C2)cn1,i
CCN(CC)CCCNC(=O)C1CCN(c2ccc(-c3ccccc3)nn2)CC1,i
CCOC(C)c1ccc(-c2ccc(NC(C)=O)nc2)cc1 (stereo not drawn),i
CC1CCN(C(=O)COc2ccccc2-c2nccn2-c2cccnc2)CC1,i
C[C@@H](Nc1nccc(CCC(F)(F)F)n1)C(N)=O,i
CN(Cc1cccnc1)C(=O)c1ccc(CSc2ncccn2)o1,i
CN(Cc1ccccc1)Cc1cc(=O)n2[nH]c(-c3ccc(C(C)(C)C)cc3)nc2n1,i
CCc1nn(CC(=O)NCCc2ccc(S(N)(=O)=O)cc2)c(=O)c2cc3sc(C)cc3n12,i
Cc1cccc(N2CCN(c3ncc(NS(=O)(=O)c4ccccc4C)cc3C(=O)O)CC2C)c1 (stereo not drawn),i
CCc1c(C(=O)N2CCCC2c2nc(CCOC)no2)[nH]c2ccccc12 (stereo not drawn),i
COc1nc2c(cc1CNC(=O)c1cnc(C)s1)C(=O)N(C1CCCC1)C2,i
O=[N+]([O-])c1cccc(S(=O)(=O)NCc2nc3cccnc3n2C2CC2)c1,i
CC(=O)NCCC1CCN(c2cc(CN)nc(C)n2)CC1,i
COC(=O)CNS(=O)(=O)c1cc(N2C(=O)CCS2(=O)=O)ccc1OC,i
COc1ccc(CNc2nc3nc(CN4CCCC4)cc(=O)n3[nH]2)cc1,+
Cc1cc(C)c(S(=O)(=O)N2CCN(Cc3nc4cccnc4n3-c3ccc(F)cc3)CC2)cc1C,i
CCOc1ccc(NC(=O)CN2CCCN(Cc3ccccc3)S2(=O)=O)cc1,+
COc1ccc(C)cc1C(C(=O)O)N1CCN(c2nc(C)cc(C)n2)CC1 (stereo not drawn),i
O=C(CCN1CCC(O)(c2ccc(Cl)cc2)CC1)NCc1ccco1,i
Fc1ccccc1Cc1nc(CCc2ccccc2)n[nH]1,i
Cc1cccc(N(Cc2nc3nc(C)cc(C)n3n2)C(=O)C(C)C)c1,+
O=C1c2cccnc2CN1C(CCn1cncn1)c1ccccc1 (stereo not drawn),i
CC(=O)N1CCc2c(nc(-c3cccnc3)nc2NC2CCC(=O)N(C)C2)C1 (stereo not drawn),i
CCN(CC)CCCNC(=O)C1CCN(c2ccc(-c3cccc(C)c3)nn2)CC1,+
CC(C)N1CCN(C(=O)CCNc2nc(CCN)nc3ccccc23)CC1,i
SMILES,FECH block
COc1ccc(NC(=O)c2snnc2C)cc1NC(=O)c1ccccc1,i
Cc1cc(C)c(S(=O)(=O)Nc2cnc(N3CCCC(CN4CCCC4)C3)c(C(=O)O)c2)c(C)c1 (stereo not drawn),i
Cc1ccc(-c2nc3cccnc3n2CCNS(=O)(=O)c2ccc(C)cc2)cc1,i
O=C(Nc1nc2n(n1)C(c1c(F)cccc1Cl)C=C(c1ccccc1)N2)c1ccccc1F (stereo not drawn),i
Cc1cccc(C(=O)Nc2cc(C)nn2-c2ncnc3c2cnn3-c2ccccc2)c1,i
O=C(O)c1cc(N2CCC(N3CCCC(C(=O)NC4CC4)C3)CC2)nc2ccccc12 (stereo not drawn),i
Cc1ccccc1-c1nc2nc(CNc3cccc(C)c3C)cc(=O)n2[nH]1,i
CCCCOc1ccc(CNC(=O)c2ccc(CN3C(=O)CCn4nccc43)cc2)cc1,i
O=C(CN1c2ccc(Br)cc2-c2ccccc2S1(=O)=O)Nc1cccnc1,+
CCCCOc1ccc(S(=O)(=O)N2CCN(c3nc(C)cc(N4CCCC4)n3)CC2)cc1,+
c1ccc(CNc2ncc(CN3CCCN4CCC[C@H]4C3)cn2)cc1,i
O=C(CN1CCN(Cc2ccc(F)cc2)S1(=O)=O)Nc1ccccc1,i
CCc1c(C)nc2ncnn2c1Sc1ccc(NC(=O)Nc2ccc(C)c(C)c2)cc1,i
Oc1cccc(-c2cn(C(Cn3ccnc3)c3ccccc3)nn2)c1 (stereo not drawn),i
CCCC(=O)N(Cc1nc2nc(C)cc(C)n2n1)c1ccccc1,+
CN1CCN(c2nc(Nc3ccc(Cl)cc3)c3cnn(-c4ccccc4)c3n2)CC1,+
CCCC(=O)Nc1nc2n(n1)C(c1c(F)cccc1Cl)C=C(c1ccc(Cl)cc1)N2 (stereo not drawn),i
Cc1n[nH]c(C)c1Cc1nnc(SCC(=O)O)n1-c1ccccc1Cl,i
Cc1cccc(C(=O)N(Cc2nc3nc(C)cc(C)n3n2)c2ccccc2)c1,+
CN(C)CC(=O)Nc1ccc(C(=O)Nc2cnc3n2CCCC3)cc1,i
Cc1ccc(OCC(=O)Nc2cc(N3CCCS3(=O)=O)ccc2C)cc1,i
Cc1nc(Cc2ccc(-n3ccnc3-c3ccc(CO)o3)cc2)n[nH]1,i
O=C(CN1CCCN(Cc2ccc(Cl)cc2)S1(=O)=O)Nc1ccc(F)cc1,i
COc1ccc(CNc2nc3nc(CNc4ccccc4OC)cc(=O)n3[nH]2)cc1,+
CCc1ccc2c(c1)-c1ccccc1S(=O)(=O)N2CC(=O)Nc1ccc(F)cc1,+
SMILES,FECH block
Cn1nnc2cc(C(=O)Nc3ccc(S(N)(=O)=O)cc3)ccc21,i
Cc1ccc(NC(=O)CNCCNc2ncccc2C)c(C)c1,+
CCc1cccc(C)c1NC(=O)c1nc2ccccc2n(C)c1=O,i
O=C(NCC1CCCCC1)c1nc[nH]c1C(=O)NCc1ccccc1,+
O=C(CCc1ccccc1)Nc1nc2n(n1)C(c1c(F)cccc1Cl)C=C(c1ccccc1)N2 (stereo not drawn),+
Nc1cc(-c2ccc(-c3ccn[nH]3)cc2)ccn1,i
COc1cccc(NC(=O)c2ccc(CN3C(=O)CCn4nc(-c5ccccc5)cc43)cc2)c1,i
O=c1n(CCOc2ccccc2)nc(C2CCNCC2)n1-c1ccccc1,i
CCc1c(C)nc2ncnn2c1Sc1ccc(NC(=O)Nc2ccc(F)cc2)cc1,i
CC(C)(C)n1ccc(C(=O)N2C[C@@H](C(=O)O)C[C@@H](C(=O)NC3CC3)C2)c1,i
CN(C(=O)c1c[nH]c2c(F)cccc2c1=O)C1Cc2ccccc2C1,i
CCc1[nH]c2c(CNc3cc(N4CCOCC4)ncn3)cc(C)cc2c1C,i
COc1cccc(C(=O)Nc2cc(C)nn2-c2ncnc3c2cnn3-c2cccc(C)c2C)c1,i
NC(=O)c1cnc2n1CCN(C(=O)c1csc(-c3cccs3)n1)C2,i
CC(C)Cc1nc(-c2ccc3c(c2)OCO3)n[nH]1,i
COc1ccc(NC(=O)C2CCN(c3ccc(-c4ccc(C)cc4)nn3)CC2)cc1OC,i
CSc1nc(NCCC2=CCCCC2)c(C#N)c(-c2ccccc2)n1,+
O=C(CN1CCCN(Cc2cccc(Cl)c2)S1(=O)=O)Nc1cccc(Cl)c1,i
O=C(CSCc1nc(-c2ccc(F)cc2)no1)N1CCN(c2ccccc2)CC1,i
CCOC(=O)Cc1ccc(NC(=O)Nc2c(C)nc3nc[nH]n3c2=O)cc1,i
Cc1noc(-c2ccc(Oc3ccc(CN4CCCC4)cc3F)nc2)n1,i
COCc1c(C(=O)N(C)Cc2ccc(C)o2)noc1C,i
O=c1cc(CNc2ccc(Br)cc2)nc2nc(NCc3ccccc3)[nH]n12,i
CCc1cc(Sc2ccc(NC(=O)Nc3ccccc3)cc2)n2ncnc2n1,i
Cc1ccc(NCc2cc(=O)n3[nH]c(NCc4ccccc4)nc3n2)cc1Cl,i
